Test results: PubChem BioAssay (Tox21)
“And” between values parts separate entries of the source, which are not always exact repeats. Equal entries are not always repeated. Inconclusive results are not listed. The source made the active and inactive calls. Calls follow the shape of the dose curve; as a rule, active = well fitted inhibition curve with a large enough effect in the signal ratio in the repeat runs (not every such curve was filed as active); inconclusive = weak or mixed curves, or effect the other way; inactive = no such curve, though single readings can be large or run the other way; the % refers to the signal ratio.

These compounds were tested against Androgen receptor (Homo sapiens) (UniProt P10275) (assay: qHTS assay to identify small molecule antagonists of the androgen receptor (AR) signaling pathway (AID 743035)). Details: HEK293 AR-UAS-bla, R1881-stimulated, beta-lactamase FRET, 16 h; series mostly up to 58.5 µM.
Description: National Center for Advancing Translational Sciences [NCATS]
NIH Chemical Genomics Center [NCGC]
U.S. Environmental Protection Agency [EPA]
National Institutes of Environmental Health Sciences [NIEHS]
National Toxicology Program [NTP]
U.S. Food and Drug Administration [FDA]
Androgen receptor (AR), a nuclear hormone receptor, plays a critical role in AR-dependent prostate cancer and other androgen related diseases. Endocrine disrupting chemicals (EDCs) and their interactions with steroid hormone receptors like AR may cause disruption of normal endocrine function as well as interfere with metabolic homeostasis, reproduction, developmental and behavioral functions. To identify the compounds that inhibit AR signaling, GeneBLAzer AR-UAS-bla-GripTite cell line (Invitrogen, Carlsbad, CA, USA) containing a beta-lactamase reporter gene under control of an Upstream Activator Sequence (UAS) stably integrated into HEK293 cells was used to screen the Tox21 10K compound library.
Tox21 Assay Protocol Summary:
AR-bla cells were dispensed at 2,000 cells/5 uL of assay medium per well into black wall/clear-bottom 1536-well plates using a Multidrop Combi (ThermoFisher Scientific, Waltham, MA) dispenser. After the assay plates were incubated at a 37C and 5% CO2 for 4 hr, 23 nL of compounds dissolved in DMSO, positive controls or DMSO only was transferred to the assay plate by a Pintool station (Kalypsys, San Diego, CA), followed by addition of 1 uL of agonist (R1881) in culture medium using a Bioraptr Flying Reagent Dispenser (FRD) workstation (Beckman Coulter, Indianapolis, IN, USA). The plates were incubated at a 37C and 5% CO2 for 16 h. After 1 uL of LiveBLAzerTM B/G FRET substrate was added using a Bioraptr FRD, the plates were incubated at room temperature for 2 h and fluorescence intensity was measured by an Envision plate reader (PerkinElmer, Shelton, CT).
Potency is read from the fitted curve at half-maximal effect.

Chain of Androgen receptor (Homo sapiens) (P10275 whole entry, looked up): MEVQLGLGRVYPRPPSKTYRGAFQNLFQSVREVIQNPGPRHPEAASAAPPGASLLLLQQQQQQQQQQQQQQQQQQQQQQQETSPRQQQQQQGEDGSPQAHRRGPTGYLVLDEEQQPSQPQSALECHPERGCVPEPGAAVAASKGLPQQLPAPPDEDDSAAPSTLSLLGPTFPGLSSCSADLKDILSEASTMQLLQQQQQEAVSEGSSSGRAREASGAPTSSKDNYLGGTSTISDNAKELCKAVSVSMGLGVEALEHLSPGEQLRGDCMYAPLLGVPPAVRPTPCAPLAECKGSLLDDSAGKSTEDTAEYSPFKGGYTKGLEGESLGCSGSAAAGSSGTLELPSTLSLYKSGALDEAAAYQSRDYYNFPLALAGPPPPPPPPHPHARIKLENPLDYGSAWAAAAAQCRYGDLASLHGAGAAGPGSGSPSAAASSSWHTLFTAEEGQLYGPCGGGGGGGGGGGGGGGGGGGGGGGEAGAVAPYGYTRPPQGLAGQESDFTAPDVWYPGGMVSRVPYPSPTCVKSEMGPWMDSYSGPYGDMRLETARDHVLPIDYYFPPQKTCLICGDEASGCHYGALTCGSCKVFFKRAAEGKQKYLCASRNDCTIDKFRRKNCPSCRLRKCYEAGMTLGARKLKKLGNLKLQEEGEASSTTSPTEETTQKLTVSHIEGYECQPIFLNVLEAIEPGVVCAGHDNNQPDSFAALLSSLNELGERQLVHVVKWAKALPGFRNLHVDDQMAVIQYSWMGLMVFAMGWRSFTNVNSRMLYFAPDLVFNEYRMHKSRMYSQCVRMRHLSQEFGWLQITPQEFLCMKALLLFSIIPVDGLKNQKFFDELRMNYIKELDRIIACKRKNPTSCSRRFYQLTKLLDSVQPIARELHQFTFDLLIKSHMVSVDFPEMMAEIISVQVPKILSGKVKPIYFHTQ

Structure (SMILES)	Potency
COC(=O)N(C(=O)N1CO[C@@]2(C(=O)OC)Cc3cc(Cl)ccc3C2=N1)c1ccc(OC(F)(F)F)cc1	6.69 µM (active)
C[C@@H]1O[C@@H](O[C@H]2C[C@@H](O)[C@]3(CO)[C@H]4[C@H](O)C[C@]5(C)[C@@H](C6=CC(=O)OC6)CC[C@]5(O)[C@@H]4CC[C@]3(O)C2)[C@H](O)[C@H](O)[C@H]1O	213 nM (active) and 190 nM (active) and 46.5 nM (active)
COc1cccc(C(=O)CCN[C@@H](C)[C@H](O)c2ccccc2)c1	inactive
CN(C)CCc1c[nH]c2ccc(O)cc12	inactive
Cc1cc(N=Nc2ccccc2C)ccc1N	21.9 µM (active)
FC(Cl)(Cl)Cl	inactive
ClC1=C(Cl)C2(Cl)C3C(Cl)C(Cl)CC3C1(Cl)C2(Cl)Cl (stereo not drawn)	48.8 µM (active) and 43.6 µM (active)
CCN(CC)c1c([N+](=O)[O-])cc(C(F)(F)F)c(N)c1[N+](=O)[O-]	43.6 µM (active)
CNC(C)Cc1ccc2c(c1)OCO2 (stereo not drawn)	inactive
CC(C)(C)OO	inactive
CC(=O)C(Cl)(Cl)Cl	5.31 µM (active)
CC(C)N1C(=O)N(c2ccccc2)CSC1=NC(C)(C)C	inactive
N#CCCSCCC#N	inactive
CCOC(=O)C1(c2ccccc2)CCN(CCC(C#N)(c2ccccc2)c2ccccc2)CC1	10.7 µM (active) and 13.4 µM (active)
CC(=O)/C=C/c1ccc2c(c1)OCO2	12.4 µM (active)
CCCCCCCCCCCCCCCCCCn1cc[n+](C)c1	3.87 µM (active)
S=C=Nc1cccc2ccccc12	48.5 µM (active)
CCCSP(=O)(OCC)SCCC	inactive
C=CC(=O)OCC(COC(=O)C=C)(COC(=O)C=C)COC(=O)C=C	4.36 µM (active)
C[C@H]1O[C@@H](O[C@H]2[C@@H](O)C[C@H](O[C@H]3[C@@H](O)C[C@H](O[C@H]4CC[C@@]5(C)[C@H](CC[C@@H]6[C@@H]5CC[C@]5(C)[C@@H](C7=CC(=O)OC7)CC[C@]65O)C4)O[C@@H]3C)O[C@@H]2C)C[C@H](O)[C@@H]1O	425 nM (active) and 124 nM (active)
O=C(CCl)Nc1ccccc1	15.5 µM (active)
COc1ccc(/C(=C/C(=O)N2CCOCC2)c2ccc(Cl)cc2)cc1OC	inactive
O=c1oc2ccccc2c(O)c1Cc1c(O)c2ccccc2oc1=O	inactive
